The AC50 is the midpoint of the concentration-response curve, whichever way the signal moves.

Calls of active or inactive are those of the source. How the source made its calls: active means hit-call score of the fitted dose curve at least 0.9, where 1 is the maximum; inactive means score below 0.9.

The test in a line: APR_HepG2_MitoMembPot_1hr: Apredica 1-hour HepG2 Assay for Mitochondrial Membrane Potential (AID 2282675). To be noted: imaging, actives raise or lower the signal. The procedure:
APR_HepG2_1hr is a cell-based, multiplexed-readout assay that uses HepG2, a human liver cell line, with measurements taken at 1 hour after chemical dosing in a 384-well plate.APR_HepG2_MitoMembPot_1hr is one of 10 assay component(s) measured or calculated from the APR_HepG2_1hr assay. It is designed to make measurements of dye binding, a form of membrane potential reporter, as detected with fluorescence intensity signals by HCS Fluorescent Imaging technology.Data from the assay component APR_HepG2_MitoMembPot_1hr was analyzed into 1 assay endpoint. This assay endpoint, APR_HepG2_MitoMembPot_1hr, was analyzed with bidirectional fitting relative to DMSO as the negative control and baseline of activity. Using a type of membrane potential reporter, gain or loss-of-signal activity can be used to understand changes in the signaling. Furthermore, this assay endpoint can be referred to as a primary readout, because this assay has produced multiple assay endpoints where this one serves a signaling function. To generalize the intended target to other relatable targets, this assay endpoint is annotated to the cell morphology intended target family, where the subfamily is organelle conformation.
Cells were treated with dimethyl sulfoxide (DMSO) as a solvent control at a final concentration of 0.5% v/v or with compounds in DMSO with a resulting final DMSO concentration of 0.5% v/v. Compound treatment was done at concentrations of 0.39, 0.78, 1.56, 3.12, 6.24, 12.5, 25, 50, 100, and 200 uM in duplicate on each plate. Cells were treated with compounds for 1, 24, or 72 hr. Carbonyl […] m-chloro-phenylhydrazone (CCCP) and taxol were used as positive controls for mitochondrial function and cytoskeletal stability, respectively; DMSO served as the negative control for this experiment. Cells were fixed by the direct addition of 50 uL formaldehyde in Hank's Balanced Salt Solution (HBSS) to a final concentration of 3.7%. After incubation in the fixation medium for 30 min at room temperature (293-298 K), cells were rinsed twice with HBSS and treated with cell permeabilization buffer (16 uL of 0.5% Triton X-100) for 10 min at room temperature (293-298 K) before labeling. For mitochondrial membrane potential and mitochondrial measurements, pre-fixed cells were incubated with 50 uL of MitoTracker Red CMXRos (Invitrogen) at a concentration of 250 nM for 30 min before fixation. In the remaining cases, post-fixed cells were labeled by incubation with a multiplexed mixture of primary antibodies in HBSS for 60 min at room temperature (293-298 K) to detect immunoreactivity of c-Jun (1:500), phospho-histone H3 (1:100), phospho-histone H2A.x (1:200), p53 (1:400), alpha-tubulin (1:200) and Hoechst 33342 (2 ug/mL). Cells were labeled for multiplexed imaging on two separate plates: a) Hoechst 33342, MitoTracker Red, phospho-histone H3, and alpha-tubulin, and b) Hoechst 33342, phospho-histone H2A.x, and c-Jun. A final rinse with HBSS (50 uL) was performed before analysis. The primary and secondary antibodies for the proteins were phospho-histone H3 (rabbit anti-phospho-histone H3 and FITC-donkey anti-rabbit IgG), phospho-histone H2A.x (mouse anti-phospho-histone H2A.x and FITC-donkey anti-mouse IgG), c-Jun (rabbit anti-phospho-c-Jun and Cy3-donkey anti-rabbit IgG), p53 (sheep anti-p53 and Cy5-donkey anti-sheep IgG), alpha-tubulin (mouse anti-alpha-tubulin and Cy5-donkey anti-mouse IgG). These antibodies are available as the CellCiphr HepG2 assay kit (Millipore).Digital images of each well were captured using a Cellomics ArrayScan VTI (Thermo Scientific Cellomics) (0.8 NA objective, 0.63x optical coupler, and XF-93 filter set) at 20x magnification. The images were acquired using the autofocus feature of the ArrayScan instrument, which entails the following steps. First, the camera focuses on channel 1 (Hoechst 33342), where nuclei are identified. Second, a Z offset of 1 um is used for capturing mitochondria (MitoTracker Red). […]
In the case of `O=c1n(Cl)c(=O)n(Cl)c(=O)n1Cl`, the result was inactive.
For the compound `Cc1nc(N(C)C)nc(OC(=O)N(C)C)c1C`, the outcome was inactive.
In the case of `COCc1cnc(C2=NC(C)(C(C)C)C(=O)N2)c(C(=O)O)c1` (stereo not given), the result was inactive.
As to `CS(=O)(=O)c1ccc(C(=O)C2C(=O)CCCC2=O)c([N+](=O)[O-])c1`, the compound was classed as inactive.
`CCCC(=NOCC)C1=C(O)CC(CC(C)SCC)CC1=O` (stereo not given): the call was inactive.
For the compound `CC(C)Nc1nc(Cl)nc(NC(C)C)n1`, the compound was classed as inactive.
Same read-out and setting: under `CCSC(=O)N1CCCCCC1` stands “inactive”.
Consider `Cc1cc(C)nc(Nc2ccccc2)n1`, for which the outcome was inactive.
As to `CC1(C)CON(Cc2ccccc2Cl)C1=O`, the result was inactive.
`CCCCOCN(C(=O)CCl)c1c(CC)cccc1CC`: the result was inactive.
With `CSC(=O)c1c(C(F)F)nc(C(F)(F)F)c(C(=O)SC)c1CC(C)C`, the outcome was inactive.
In the case of `CCOc1nc(F)cc2nc(S(=O)(=O)Nc3c(Cl)cccc3Cl)nn12`, the result was inactive.
With `N#Cc1c(Cl)cccc1Cl`, the compound was classed as inactive.
As to `COc1cc(Cl)c(OC)cc1Cl`, the compound was classed as inactive.
The same measure, in the same setting: under `O=C(Nc1ccccc1-c1ccc(Cl)cc1)c1cccnc1Cl` stands “inactive”.
`Cc1ccc(N=CN(C)C=Nc2ccc(C)cc2C)c(C)c1`: the concentration at half-maximal activity (AC50) was 108 µM (active).
For `CC(C)(C)C(=O)C(Oc1ccc(Cl)cc1)n1cncn1` (stereo not given), the compound was classed as inactive.
`CCOc1cc(C(C)(C)C)ccc1C1COC(c2c(F)cccc2F)=N1` (stereo not given): the AC50 is 100 µM (active).
Take `CCCCC(O)(Cn1cncn1)c1ccc(Cl)cc1Cl` (stereo not given): the outcome was inactive.
On to `Cc1c(COC(=O)[C@@H]2[C@H](/C=C(\Cl)C(F)(F)F)C2(C)C)cccc1-c1ccccc1`, for which the compound was classed as inactive.
Take `CCNP(=S)(OC)O/C(C)=C/C(=O)OC(C)C` (stereo not given): the outcome was inactive.
`O=C(O)c1c(Cl)ccc2cc(Cl)cnc12`: the compound was called inactive.
On the same count and under the same terms, the value for `CCN(CC)C(=O)C(C)Oc1cccc2ccccc12` (stereo not given) was “inactive”; that for `Nc1cnn(-c2ccccc2)c(=O)c1Cl` was “inactive”.
In the case of `CC(C)N1C(=O)N(c2ccccc2)CSC1=NC(C)(C)C`, the AC50 is 114 µM (active).
Turning to `C=CCOC(=O)C(C)(C)OC(=O)c1cc(-n2c(=O)cc(C(F)(F)F)n(C)c2=O)ccc1Cl`, the compound was called inactive.
For the compound `COc1ccc(-c2ccccc2)cc1NNC(=O)OC(C)C`, the call was inactive.
In the case of `CO/N=C(/C1=NOCCO1)c1ccccc1Oc1ncnc(Oc2ccccc2Cl)c1F`, the outcome was inactive.
On to `CCOc1nc(C(Cl)(Cl)Cl)ns1`, for which the compound was called inactive.
`Cn1c(-c2ccccc2)cc(-c2ccccc2)[n+]1C`: the call was inactive.
The same measure, in the same setting: the value for `O=C1C2CC=CCC2C(=O)N1SC(Cl)(Cl)Cl` (stereo not given) was “inactive”; that for `C=C(C)CN(CC)c1c([N+](=O)[O-])cc(C(F)(F)F)cc1[N+](=O)[O-]` was “inactive”.
On the same count and under the same terms, the value for `COc1cc(OC)nc(NC(=O)NS(=O)(=O)c2ncccc2OCC(F)(F)F)n1` was “inactive”; that for `CC(C)Oc1cccc(NC(=O)c2ccccc2C(F)(F)F)c1` was “inactive”.
Turning to `N#Cc1c[nH]cc1-c1cccc2c1OC(F)(F)O2`, the result was inactive.
For `CS(=O)(=O)c1cc(C(F)(F)F)ccc1C(=O)c1cnoc1C1CC1`, the result was inactive.
On to `CCOP(=S)(OCC)Oc1nc(Cl)n(C(C)C)n1`, for which the call was inactive.
As for `Cc1cnc(C2=NC(C)(C(C)C)C(=O)N2)c(C(=O)O)c1` (stereo not given), the compound was called inactive.
For the compound `CC(C)C1(C)N=C(c2ncccc2C(=O)O)NC1=O` (stereo not given), the compound was called inactive.
In the case of `CCOC(=O)C(C)OC(=O)c1cc(Oc2ccc(C(F)(F)F)cc2Cl)ccc1[N+](=O)[O-]` (stereo not given), the compound was called inactive.

The record behind these values is PubChem BioAssay (EPA / NIEHS).
